In publication PMC7862700, “An all-to-all approach to the identification of sequence-specific readers for epigenetic DNA modifications on cytosine”:

Columns and labels:
Experiment in all cases: DAPPL (digital affinity profiling via proximity ligation, sequencing); 10 mM Tris-HCl pH 7.5, 50 mM NaCl, 1 mM DTT, 4% glycerol, room temperature, 30 min; GST-TFs on glutathione beads, 16-mer random dsDNA library, 0.1% formaldehyde crosslink after washing; high values mean tight binding
Settings in all cases: protein: recombinant; tags: N-terminal GST; dsDNA, one strand shown
[1] = target: T1, FLI1 (Homo sapiens, UniProt Q01543 1-452)
T1 sequence: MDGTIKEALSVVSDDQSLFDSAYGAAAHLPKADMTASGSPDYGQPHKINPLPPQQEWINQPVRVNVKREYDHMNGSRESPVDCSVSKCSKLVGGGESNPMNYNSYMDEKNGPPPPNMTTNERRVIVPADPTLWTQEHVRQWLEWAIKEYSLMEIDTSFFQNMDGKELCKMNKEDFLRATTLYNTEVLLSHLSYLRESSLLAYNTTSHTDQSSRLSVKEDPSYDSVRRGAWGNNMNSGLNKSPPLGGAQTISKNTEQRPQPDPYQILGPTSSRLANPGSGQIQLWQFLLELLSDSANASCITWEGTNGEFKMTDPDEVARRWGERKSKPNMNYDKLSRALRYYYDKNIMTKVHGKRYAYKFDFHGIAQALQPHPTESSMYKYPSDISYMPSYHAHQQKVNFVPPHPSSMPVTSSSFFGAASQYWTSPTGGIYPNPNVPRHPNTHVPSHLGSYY
In short: (§1)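 GST fusions of human transcription factors were expressed in yeast and captured with glutathione beads. Once given DNA barcodes and pooled alongside a tag-only sample, they were incubated for 30 min at room temperature with 200 nmole of a random double-stranded 16-mer DNA library in Tris/NaCl/DTT/glycerol buffer, then washed, crosslinked (0.1% formaldehyde), proximity-ligated, PCR-amplified and sequenced on an Illumina NextSeq500. The binding signal of each hexamer is its read frequency for a factor divided by its frequency for the tag-only sample.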

[2] = target: T2, ELK1 (Homo sapiens, UniProt P19419 1-428)
T2 sequence: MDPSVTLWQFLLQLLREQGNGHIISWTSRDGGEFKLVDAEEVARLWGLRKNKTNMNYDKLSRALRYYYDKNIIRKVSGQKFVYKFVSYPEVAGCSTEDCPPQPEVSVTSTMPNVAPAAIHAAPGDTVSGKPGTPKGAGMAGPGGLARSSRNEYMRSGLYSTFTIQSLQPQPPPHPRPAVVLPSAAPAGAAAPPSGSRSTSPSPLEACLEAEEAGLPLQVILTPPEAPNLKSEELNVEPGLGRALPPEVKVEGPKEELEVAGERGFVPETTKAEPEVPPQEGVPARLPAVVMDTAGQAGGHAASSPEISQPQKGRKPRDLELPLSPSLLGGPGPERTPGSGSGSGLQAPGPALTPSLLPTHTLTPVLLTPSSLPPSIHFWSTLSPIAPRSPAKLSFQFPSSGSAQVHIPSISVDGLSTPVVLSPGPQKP
In short: as §1

[3] = target: T3, GABPA (Homo sapiens, UniProt Q06546 1-454)
T3 sequence: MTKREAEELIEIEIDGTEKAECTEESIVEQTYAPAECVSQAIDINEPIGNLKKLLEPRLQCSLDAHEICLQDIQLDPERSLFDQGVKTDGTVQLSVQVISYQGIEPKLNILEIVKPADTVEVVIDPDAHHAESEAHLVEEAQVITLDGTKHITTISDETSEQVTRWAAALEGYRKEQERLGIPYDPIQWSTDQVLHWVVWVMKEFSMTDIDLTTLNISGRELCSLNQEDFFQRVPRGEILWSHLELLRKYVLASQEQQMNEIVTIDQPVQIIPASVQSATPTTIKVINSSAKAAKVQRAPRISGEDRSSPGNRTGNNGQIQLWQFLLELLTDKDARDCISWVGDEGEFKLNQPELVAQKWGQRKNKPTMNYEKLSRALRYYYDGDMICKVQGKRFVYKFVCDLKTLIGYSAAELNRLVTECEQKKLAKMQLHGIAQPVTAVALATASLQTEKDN
In short: as §1

[4] = target: T4, ERG (Homo sapiens, UniProt P11308 1-479)
T4 sequence: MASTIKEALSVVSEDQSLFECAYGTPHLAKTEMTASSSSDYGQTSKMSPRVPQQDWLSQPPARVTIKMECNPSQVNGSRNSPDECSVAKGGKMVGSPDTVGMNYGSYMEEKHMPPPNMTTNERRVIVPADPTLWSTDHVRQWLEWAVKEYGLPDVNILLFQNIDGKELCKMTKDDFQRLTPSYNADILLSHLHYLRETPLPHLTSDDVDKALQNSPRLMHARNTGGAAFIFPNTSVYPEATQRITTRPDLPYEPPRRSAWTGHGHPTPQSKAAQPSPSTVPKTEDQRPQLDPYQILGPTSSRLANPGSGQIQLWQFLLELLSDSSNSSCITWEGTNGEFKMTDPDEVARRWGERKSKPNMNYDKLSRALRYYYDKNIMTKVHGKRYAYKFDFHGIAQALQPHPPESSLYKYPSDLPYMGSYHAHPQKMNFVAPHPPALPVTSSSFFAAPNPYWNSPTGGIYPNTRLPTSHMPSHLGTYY
In short: as §1

[5] = target: ELF1 (Homo sapiens, UniProt P32519 1-619)
ELF1, sequence (P32519 whole entry): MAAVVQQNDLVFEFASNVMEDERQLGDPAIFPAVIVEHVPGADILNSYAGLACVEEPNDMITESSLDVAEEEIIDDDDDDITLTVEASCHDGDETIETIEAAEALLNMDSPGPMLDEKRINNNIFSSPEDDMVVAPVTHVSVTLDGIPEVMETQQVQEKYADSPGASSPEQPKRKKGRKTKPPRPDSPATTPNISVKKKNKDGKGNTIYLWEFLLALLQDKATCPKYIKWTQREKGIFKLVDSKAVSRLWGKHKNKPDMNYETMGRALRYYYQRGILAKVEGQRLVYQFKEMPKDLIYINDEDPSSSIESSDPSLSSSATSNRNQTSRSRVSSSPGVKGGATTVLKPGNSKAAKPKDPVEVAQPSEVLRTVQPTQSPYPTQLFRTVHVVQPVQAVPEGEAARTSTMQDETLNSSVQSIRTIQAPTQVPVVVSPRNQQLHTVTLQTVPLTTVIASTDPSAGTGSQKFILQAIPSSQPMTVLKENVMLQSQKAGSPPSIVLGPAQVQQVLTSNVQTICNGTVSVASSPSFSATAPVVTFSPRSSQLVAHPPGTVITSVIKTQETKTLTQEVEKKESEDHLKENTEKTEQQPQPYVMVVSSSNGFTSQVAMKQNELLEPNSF
In short: as §1

[6] = target: T5, EHF (Homo sapiens, UniProt Q9NZC4 1-300)
T5 sequence: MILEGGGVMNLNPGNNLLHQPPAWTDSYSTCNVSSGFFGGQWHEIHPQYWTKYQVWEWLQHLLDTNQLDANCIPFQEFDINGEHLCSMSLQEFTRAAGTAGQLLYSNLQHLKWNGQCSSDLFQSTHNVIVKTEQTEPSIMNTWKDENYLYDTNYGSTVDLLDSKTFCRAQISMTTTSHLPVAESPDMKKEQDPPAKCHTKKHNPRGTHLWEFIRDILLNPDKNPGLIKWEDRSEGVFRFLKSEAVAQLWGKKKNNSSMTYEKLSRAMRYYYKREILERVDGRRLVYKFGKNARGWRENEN
In short: as §1

[7] = target: SPI1 (Homo sapiens, UniProt P17947 1-270)
In short: as §1

[8] = target: SPIB (Homo sapiens, UniProt Q01892 1-262)
SPIB, sequence (Q01892 whole entry): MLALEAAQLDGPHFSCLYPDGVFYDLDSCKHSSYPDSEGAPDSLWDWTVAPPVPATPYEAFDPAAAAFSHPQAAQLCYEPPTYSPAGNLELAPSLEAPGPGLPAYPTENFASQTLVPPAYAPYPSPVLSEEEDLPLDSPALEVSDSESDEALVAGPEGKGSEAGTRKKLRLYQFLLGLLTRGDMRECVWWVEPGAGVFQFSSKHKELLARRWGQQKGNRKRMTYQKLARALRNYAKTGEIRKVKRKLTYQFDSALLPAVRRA
In short: as §1

[9] = target: T6, ELK3 (Homo sapiens, UniProt P41970 1-407)
T6 sequence: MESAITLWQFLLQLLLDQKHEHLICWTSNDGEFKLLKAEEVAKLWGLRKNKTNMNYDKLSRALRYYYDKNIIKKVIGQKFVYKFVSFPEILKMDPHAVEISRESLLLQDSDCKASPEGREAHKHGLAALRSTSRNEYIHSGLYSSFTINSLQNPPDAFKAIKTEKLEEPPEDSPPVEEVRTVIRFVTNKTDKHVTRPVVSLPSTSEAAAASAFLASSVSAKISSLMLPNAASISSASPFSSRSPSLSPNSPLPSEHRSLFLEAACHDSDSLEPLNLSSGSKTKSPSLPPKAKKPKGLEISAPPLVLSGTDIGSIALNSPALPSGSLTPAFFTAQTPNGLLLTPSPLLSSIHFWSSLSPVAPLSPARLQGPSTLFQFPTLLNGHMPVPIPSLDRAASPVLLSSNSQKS
In short: as §1

Row | Sequence | binding signal [1] | binding signal [2] | binding signal [3] | binding signal [4] | binding signal [5] | binding signal [6] | binding signal [7] | binding signal [8] | binding signal [9]
1 | ATGCGA | 1.18 fold enrichment (6-mer frequency, TF over GST control) | 1.27 fold enrichment (6-mer frequency, TF over GST control) | 1.24 fold enrichment (6-mer frequency, TF over GST control) | 1.21 fold enrichment (6-mer frequency, TF over GST control) | 1.26 fold enrichment (6-mer frequency, TF over GST control) | 1.23 fold enrichment (6-mer frequency, TF over GST control) | 1.19 fold enrichment (6-mer frequency, TF over GST control) | 1.12 fold enrichment (6-mer frequency, TF over GST control) | 1.14 fold enrichment (6-mer frequency, TF over GST control)
2 | TCTTGT | 1.48 fold enrichment (6-mer frequency, TF over GST control) | 1.64 fold enrichment (6-mer frequency, TF over GST control) | 1.53 fold enrichment (6-mer frequency, TF over GST control) | 1.54 fold enrichment (6-mer frequency, TF over GST control) | 1.53 fold enrichment (6-mer frequency, TF over GST control) | 1.57 fold enrichment (6-mer frequency, TF over GST control) | 1.5 fold enrichment (6-mer frequency, TF over GST control) | 1.55 fold enrichment (6-mer frequency, TF over GST control) | 1.58 fold enrichment (6-mer frequency, TF over GST control)
3 | TTCGAA | 1.14 fold enrichment (6-mer frequency, TF over GST control) | 1.2 fold enrichment (6-mer frequency, TF over GST control) | 1.19 fold enrichment (6-mer frequency, TF over GST control) | 1.19 fold enrichment (6-mer frequency, TF over GST control) | 1.28 fold enrichment (6-mer frequency, TF over GST control) | 1.12 fold enrichment (6-mer frequency, TF over GST control) | 1.14 fold enrichment (6-mer frequency, TF over GST control) | 1.12 fold enrichment (6-mer frequency, TF over GST control) | 1.33 fold enrichment (6-mer frequency, TF over GST control)
4 | AAGTAA | 1.17 fold enrichment (6-mer frequency, TF over GST control) | 1.25 fold enrichment (6-mer frequency, TF over GST control) | 1.3 fold enrichment (6-mer frequency, TF over GST control) | 1.25 fold enrichment (6-mer frequency, TF over GST control) | 1.27 fold enrichment (6-mer frequency, TF over GST control) | 1.3 fold enrichment (6-mer frequency, TF over GST control) | 1.34 fold enrichment (6-mer frequency, TF over GST control) | 1.22 fold enrichment (6-mer frequency, TF over GST control) | 1.27 fold enrichment (6-mer frequency, TF over GST control)
5 | TGTATG | 1.31 fold enrichment (6-mer frequency, TF over GST control) | 1.16 fold enrichment (6-mer frequency, TF over GST control) | 1.25 fold enrichment (6-mer frequency, TF over GST control) | 1.14 fold enrichment (6-mer frequency, TF over GST control) | 1.23 fold enrichment (6-mer frequency, TF over GST control) | 1.2 fold enrichment (6-mer frequency, TF over GST control) | 1.18 fold enrichment (6-mer frequency, TF over GST control) | 1.16 fold enrichment (6-mer frequency, TF over GST control) | 1.22 fold enrichment (6-mer frequency, TF over GST control)
6 | TACGAA | 1.15 fold enrichment (6-mer frequency, TF over GST control) | 1.23 fold enrichment (6-mer frequency, TF over GST control) | 1.3 fold enrichment (6-mer frequency, TF over GST control) | 1.23 fold enrichment (6-mer frequency, TF over GST control) | 1.28 fold enrichment (6-mer frequency, TF over GST control) | 1.22 fold enrichment (6-mer frequency, TF over GST control) | 1.15 fold enrichment (6-mer frequency, TF over GST control) | 1.19 fold enrichment (6-mer frequency, TF over GST control) | 1.25 fold enrichment (6-mer frequency, TF over GST control)
7 | CCAATC | 1.21 fold enrichment (6-mer frequency, TF over GST control) | 1.14 fold enrichment (6-mer frequency, TF over GST control) | 1.2 fold enrichment (6-mer frequency, TF over GST control) | 1.12 fold enrichment (6-mer frequency, TF over GST control) | 1.23 fold enrichment (6-mer frequency, TF over GST control) | 1 fold enrichment (6-mer frequency, TF over GST control) | 1.14 fold enrichment (6-mer frequency, TF over GST control) | 1.1 fold enrichment (6-mer frequency, TF over GST control) | 1.22 fold enrichment (6-mer frequency, TF over GST control)
